Reference: PubChem BioAssay AID1159580 (chemical genetic matrix, 2015)
Where “and” joins values, the source holds several entries; their conditions need not be identical. Equal entries are not always repeated. Out of some 5,500 compounds screened, about 2,000 (36%) were called active. Inconclusive results (about 18%) are left out. Rule as the data show it: active = normalized growth mostly below about 0.91 (no sharp cut-off); inconclusive = no clear call, values can overlap the other calls; inactive = mostly above about 0.92. The list shows a part of the results.

Assay: chemical genetic growth profiling, strain panel (AID 1159580);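 also: tested at 20 µM; growth read once vehicle control cultures reached saturation at 30 °C; 1 = growth at the plate median or of vehicle wells; lower values mean less growth of the strain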
Settings: growth OD

Measured: normalized growth

C[N+]1(CCCCC[N+]2(C)CCCC2)CCCC1
inactive: S. cerevisiae deletion strains, locus YJR043C, strain POL32, active compounds read low 1.01 | S. cerevisiae deletion strains, locus YJR075W, strain HOC1, active compounds read low 1.02 and 0.994 | S. cerevisiae deletion strains, locus YKL009W, strain mrt4, active compounds read low 1.04 | S. cerevisiae deletion strains, locus YKL068W, active compounds read low 1.01 | S. cerevisiae deletion strains, locus YKL085W, strain MDH1 (second series), active compounds read low 1.01 | S. cerevisiae deletion strains, locus YKL085W, strain MDH1, active compounds read low 1.01 | S. cerevisiae deletion strains, locus YKL160W, strain elf1, active compounds read low 1.01 | S. cerevisiae deletion strains, locus YKL190W, strain CNB1, active compounds read low 1.01 | S. cerevisiae deletion strains, locus YKR001C, strain vps1, active compounds read low 1.01 | S. cerevisiae deletion strains, locus YKR026C, strain gcn3, active compounds read low 1 | S. cerevisiae deletion strains, locus YKR091W, strain srl3, active compounds read low 1 | S. cerevisiae deletion strains, locus YLL001W, strain dnm1, active compounds read low 1 | S. cerevisiae deletion strains, locus YLL026W, active compounds read low 0.992 | S. cerevisiae deletion strains, locus YLL041C, strain sdh2, active compounds read low 0.999 | S. cerevisiae deletion strains, locus YLR027C, strain aat2, active compounds read low 0.992 | S. cerevisiae deletion strains, locus YLR039C, strain RIC1, active compounds read low 1.02 | S. cerevisiae deletion strains, locus YLR058C, strain SHM2, active compounds read low 1.01 | S. cerevisiae deletion strains, locus YLR102C, strain apc9, active compounds read low 1.02 | S. cerevisiae deletion strains, locus YLR221C, strain rsa3, active compounds read low 1 | S. cerevisiae deletion strains, locus YLR258W, strain gsy2, active compounds read low 0.998 | S. cerevisiae deletion strains, locus YLR262C, strain YPT6 (second series), active compounds read low 1.03 | S. cerevisiae deletion strains, locus YLR262C, strain YPT6, active compounds read low 1.03 | S. cerevisiae deletion strains, locus YLR268W, strain sec22, active compounds read low 1.03 | S. cerevisiae deletion strains, locus YLR320W, strain mms22, active compounds read low 0.993 | S. cerevisiae deletion strains, locus YLR330W, strain CHS5, active compounds read low 1 | S. cerevisiae deletion strains, locus YLR342W, strain FKS1 (second series), active compounds read low 1.01 | S. cerevisiae deletion strains, locus YLR342W, strain FKS1, active compounds read low 0.995 | S. cerevisiae deletion strains, locus YLR357W, strain rsc2, active compounds read low 0.963 | S. cerevisiae deletion strains, locus YLR370C, strain arc18, active compounds read low 1 | S. cerevisiae deletion strains, locus YLR371W, strain rom2, active compounds read low 1.03 | S. cerevisiae deletion strains, locus YLR384C, strain iki3, active compounds read low 0.992 | S. cerevisiae deletion strains, locus YLR418C, strain cdc73, active compounds read low 1.02 | S. cerevisiae deletion strains, locus YML016C, strain PPZ1, active compounds read low 1.01 | S. cerevisiae deletion strains, locus YML032C, strain rad52, active compounds read low 1.03 | S. cerevisiae deletion strains, locus YML120C, strain ndi1, active compounds read low 0.99 | S. cerevisiae deletion strains, locus YML124C, strain tub3, active compounds read low 1.02 | S. cerevisiae deletion strains, locus YMR058W, strain fet3, active compounds read low 0.999 | S. cerevisiae deletion strains, locus YMR078C, strain ctf18, active compounds read low 1.03 | S. cerevisiae deletion strains, locus YMR125W, strain sto1, active compounds read low 0.979 | S. cerevisiae deletion strains, locus YMR129W, active compounds read low 0.999 | S. cerevisiae deletion strains, locus YMR205C, strain PFK2, active compounds read low 1.01 | S. cerevisiae deletion strains, locus YMR223W, strain ubp8, active compounds read low 1 | S. cerevisiae deletion strains, locus YMR231W, strain pep5, active compounds read low 0.993 | S. cerevisiae deletion strains, locus YMR263W, strain SAP30, active compounds read low 1.01 | S. cerevisiae deletion strains, locus YMR307W, strain GAS1, active compounds read low 1 and 1.02 | S. cerevisiae deletion strains, locus YNL067W, strain RPL9B, active compounds read low 1.02 | S. cerevisiae deletion strains, locus YNL071W, strain lat1, active compounds read low 0.997 | S. cerevisiae deletion strains, locus YNL128W, strain TEP1, active compounds read low 1.01 | S. cerevisiae deletion strains, locus YNL153C, strain GIM3, active compounds read low 1.01 and 1.02 | S. cerevisiae deletion strains, locus YNL175C, strain NOP13, active compounds read low 0.993 | S. cerevisiae deletion strains, locus YNL197C, strain WHI3, active compounds read low 0.982 | S. cerevisiae deletion strains, locus YNL209W, strain ssb2, active compounds read low 0.995 | S. cerevisiae deletion strains, locus YNL224C, strain SQS1, active compounds read low 0.988 | S. cerevisiae deletion strains, locus YNL233W, strain BNI4, active compounds read low 1.01 | S. cerevisiae deletion strains, locus YNL248C, strain rpa49, active compounds read low 0.996 | S. cerevisiae deletion strains, locus YNL250W, strain rad50, active compounds read low 1.02 | S. cerevisiae deletion strains, locus YNL271C, strain bni1, active compounds read low 1.01 | S. cerevisiae deletion strains, locus YNL298W, strain CLA4, active compounds read low 1.02 | S. cerevisiae deletion strains, locus YNL307C, strain MCK1, active compounds read low 1.03 | S. cerevisiae deletion strains, locus YNL322C, strain KRE1 (second series), active compounds read low 0.998 | S. cerevisiae deletion strains, locus YNL322C, strain KRE1, active compounds read low 1 | S. cerevisiae deletion strains, locus YNR049C, strain mso1, active compounds read low 0.994 | S. cerevisiae deletion strains, locus YNR052C, strain pop2, active compounds read low 1.02 | S. cerevisiae deletion strains, locus YOL006C, strain TOP1, active compounds read low 1.04 | S. cerevisiae deletion strains, locus YOL012C, strain htz1 1.04 | S. cerevisiae deletion strains, locus YOL147C, strain pex11, active compounds read low 1.02 | S. cerevisiae deletion strains, locus YOR001W, strain rrp6, active compounds read low 0.995 | S. cerevisiae deletion strains, locus YOR061W, strain CKA2, active compounds read low 1.01 | S. cerevisiae deletion strains, locus YOR069W, strain VPS5, active compounds read low 1 | S. cerevisiae deletion strains, locus YOR070C, strain gyp1, active compounds read low 0.998 | S. cerevisiae deletion strains, locus YOR080W, strain dia2, active compounds read low 0.987 | S. cerevisiae deletion strains, locus YOR083W, strain WHI5 (second series), active compounds read low 1.01 | S. cerevisiae deletion strains, locus YOR083W, strain WHI5, active compounds read low 0.993 | S. cerevisiae deletion strains, locus YOR106W, strain vam3, active compounds read low 1.01 | S. cerevisiae deletion strains, locus YOR136W, strain idh2, active compounds read low 1.01 | S. cerevisiae deletion strains, locus YOR144C, strain elg1, active compounds read low 1.02 | S. cerevisiae deletion strains, locus YOR184W, strain ser1, active compounds read low 1.03 | S. cerevisiae deletion strains, locus YOR265W, strain rbl2, active compounds read low 0.994 | S. cerevisiae deletion strains, locus YOR270C, strain vph1, active compounds read low 1.02 | S. cerevisiae deletion strains, locus YOR290C, strain snf2, active compounds read low 0.996 | S. cerevisiae deletion strains, locus YOR316C, strain cot1, active compounds read low 1.01 | S. cerevisiae deletion strains, locus YPL051W, strain arl3, active compounds read low 0.999 | S. cerevisiae deletion strains, locus YPL055C, strain LGE1, active compounds read low 1.03 | S. cerevisiae deletion strains, locus YPL078C, strain atp4, active compounds read low 0.997 | S. cerevisiae deletion strains, locus YPL106C, strain sse1, active compounds read low 0.985 | S. cerevisiae deletion strains, locus YPL240C, strain hsp82, active compounds read low 0.982 | S. cerevisiae deletion strains, locus YPL241C, strain CIN2, active compounds read low 1.01 and 0.991 | S. cerevisiae deletion strains, locus YPR119W, strain clb2, active compounds read low 1.02 | S. cerevisiae deletion strains, locus YPR141C, strain kar3, active compounds read low 1.01 | S. cerevisiae deletion strains, locus YPR163C, strain tif3, active compounds read low 1.02 | S. cerevisiae deletion strains, locus YPR167C, strain met16, active compounds read low 1.01 | S. cerevisiae deletion strains, strain wtn01, active compounds read low 1.01 | S. cerevisiae strains, strain wild type, active compounds read low 1.01
